{"source": "the supplement of paper PMC9477273", "data": [{"system": "DRIVER-selected RNA biosensor (aptazyme) pool", "assay": "maximum fold change of ribozyme cleavage across biosensor pool versus no-compound control; higher = stronger biosensor response (ligand inhibits cleavage)", "details": "10 µM", "outline": "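A pool of 1,730 ribozyme biosensors, resynthesized on an array, was transcribed with T7 at 37°C for 15–30 min in 9 mM rNTPs, with one compound present at a final 10 µM (added from a 10x DMSO stock). Reverse transcription followed at 50°C, and the cleaved and uncleaved products were PCR-barcoded and counted by Illumina sequencing. The reported fold change of cleavage is the highest value across all biosensors, taken as the ratio of cleaved:uncleaved read fractions relative to a no-compound condition and corrected with reference sequences.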", "values": [{"smiles": "CC(NC(=O)C1CCC(CNS(=O)(=O)c2ccccc2)CC1)c1ccccc1", "note": "(stereo unspecified)", "maximum fold change": 2.1}, {"smiles": "CCc1nc2ccc(C(=O)NCCc3ccco3)cc2nc1CC", "maximum fold change": 2.69}, {"smiles": "COc1ccc(Br)cc1CNCc1sc(C(=O)O)cc1C", "maximum fold change": 3.28}, {"smiles": "COCCNCc1c(C(=O)O)c(C)n(Cc2ccccc2F)c1C", "maximum fold change": 2.4}, {"smiles": "Cc1nn2c(-c3ccco3)nnc2c2ccccc12", "maximum fold change": 8.73}, {"smiles": "O=C(Cc1cn(Cc2cccc(Cl)c2)c2ccccc12)N1CCCC1", "maximum fold change": 3.3}, {"smiles": "CCOC(=O)c1ccc(S(=O)(=O)N2CCOCC2)cc1", "maximum fold change": 1.53}, {"smiles": "CC(C)c1ccc(C2c3c(-c4ccccc4O)n[nH]c3C(=O)N2CCCO)cc1", "note": "(stereo unspecified)", "maximum fold change": 2.85}, {"smiles": "Cc1ccc(S(=O)(=O)NC(CC(=O)O)c2cccs2)cc1", "note": "(stereo unspecified)", "maximum fold change": 2.72}, {"smiles": "Cc1ccc(C(=O)N(Cc2ccccc2F)C2CCS(=O)(=O)C2)cc1", "note": "(stereo unspecified)", "maximum fold change": 2.6}, {"smiles": "Cc1ccc(-c2noc(CCC(=O)NCc3ccc(F)cc3Cl)n2)cc1", "maximum fold change": 3.35}, {"smiles": "CCOc1ccccc1-n1cc2c(c1-c1cccc(C)c1)c(=O)n(C)c(=O)n2C", "maximum fold change": 1.83}, {"smiles": "Cc1cc2c(c(=O)n1CCN(C)C)C(c1cccc(Br)c1)C(C#N)=C(N)O2", "note": "(stereo unspecified)", "maximum fold change": 2.39}, {"smiles": "CCOc1cc(C(=O)C(=O)c2ccc(OC)c(OCC)c2)ccc1OC", "maximum fold change": 2.92}, {"smiles": "COc1ccc(C2=NN(CCC(=O)N3CCCCC3)C(=O)CC2)cc1", "maximum fold change": 4.11}, {"smiles": "N=C1NC(=O)/C(=C/c2cc(Br)ccc2OCc2ccccc2)S1", "maximum fold change": 4.89}, {"smiles": "CCOC(=O)C1=C(C)NC(=S)NC1c1ccc(O)c(OC)c1", "note": "(stereo unspecified)", "maximum fold change": 3.37}, {"smiles": "CCN1CCN(C(=O)c2ccc(Cn3c(SCc4ccccc4F)nc4ccncc43)cc2)CC1", "maximum fold change": 2.65}, {"smiles": "Cc1cc2cc(CNC(=O)C3CCCC3)ccc2[nH]1", "maximum fold change": 5.24}, {"smiles": "O=C1N=c2sc(nn2C(=N)/C/1=Cc1c[nH]c2c1cccc2)N1CCCC1", "maximum fold change": 7.4}, {"smiles": "Cc1ccc2nc(/C(C#N)=C\\c3ccc[nH]3)[nH]c2c1", "maximum fold change": 4.98}, {"smiles": "CC(C)COc1ccc(-c2nn(-c3ccccc3)cc2CO)cc1", "maximum fold change": 3.19}, {"smiles": "COc1ccc(S(=O)(=O)Nc2cccnc2)cc1", "maximum fold change": 2.43}, {"smiles": "Cc1nc(NC(=N)NC(=O)CCN2C(=O)c3ccccc3C2=O)nc2ccccc12", "maximum fold change": 8.2}, {"smiles": "COCCNC(=O)/C(C#N)=C/c1c(Oc2ccccc2Cl)nc2ccccn2c1=O", "maximum fold change": 2.74}, {"smiles": "Cc1cc(C2C(=O)c3ccccc3C2=O)nc2ccccc12", "maximum fold change": 11.3}, {"smiles": "c1ccc2nc3c(nc2c1)c1ccccc1n3CN1CCCCC1", "maximum fold change": 10.9}, {"smiles": "Cc1ccc(CS(=O)Cc2ccc(C(=O)NC(C)C)o2)cc1", "note": "(stereo unspecified)", "maximum fold change": 1.84}, {"smiles": "N/C(=N\\OC(=O)N1CCOCC1)c1ccccn1", "maximum fold change": 2.1}, {"smiles": "COc1ccc(-c2cn3c4ccccc4n(N)c3n2)cc1OC", "maximum fold change": 3.73}, {"smiles": "CC(NC(=O)/C=C/c1ccccc1Cl)c1ccccc1", "note": "(stereo unspecified)", "maximum fold change": 2.1}]}]}
